Bioassay records as filed in PubChem.
The entries come from a sample that favours hits as a whole.
NSD2 block – inhibitors of human NSD2, primary screen, biochemical, plate reader, single point. inhibition, % at 12.5 µM. AID 624260, 2012. NSD2-SET H3K36me1 DELFIA fluorescence. 0.07% of 44,000 active. Histone-lysine N-methyltransferase NSD2 (Homo sapiens), O96028; in the data active = inhibition above about 54%, passing the limit was not always enough;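 also: inhibitors reduce the monomethyl H3K36 fluorescence signal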
The depositor's hits bear a star.

SMILES | NSD2 block
O=C1CC(c2ccc(O)cc2)Oc2cc(O[C@@H]3O[C@H](CO)[C@@H](O)[C@H](O)[C@H]3O)cc(O)c21 (stereo not given in full) | -2
CCn1ccc(CNC(=O)Nc2cccc(C(F)(F)F)c2)n1 | -1
COc1cc(C(=O)OCC2(O)COC(OCC3OC(Oc4c(OC)cc(CO)cc4OC)C(O)C(O)C3O)C2O)cc(OC)c1O (stereo not given) | 20
CC(C(=O)Oc1cccc2cccnc12)N1C(=O)c2ccccc2C1=O (stereo not given) | 0
CC1=CC(=O)OC1(O)CCC(C)CC(=O)O (stereo not given) | 75*
C[C@@H]1O[C@@H](Oc2ccc(C3Oc4cc(O)cc(O)c4C(=O)C3O)cc2O)[C@H](O)[C@H](O)[C@H]1O (stereo not given in full) | 33
CC1=CC(=O)CC2C1(C)CCC(C)C2(C)CCC(C)CC(=O)O (stereo not given) | 8
CC1CCN(C(=O)c2ccc3c(=O)nc4c(-c5ccccc5)n[nH]n4c3c2)CC1 | -5
CC1OC(O[C@H]2[C@@H](O)C[C@@]3(C)C([C@H](O)C[C@]4(C)C3CC=C3[C@@H]5CC(C)(C)CC[C@]5(C(=O)OC5OC(C)C(OC6OCC(OC7OCC(O)C(OC8OCC(O)C(O)C8O)C7O)C(O)C6O)C(O)C5O)CC[C@]34C)[C@]2(C)CO)C(O)C(OC2OC(CO)C(O)C(O)C2O)C1O (stereo not given in full) | -4
COC(=O)C1=CO[C@@H](O[C@@H]2O[C@H](CO)[C@@H](O)[C@H](O)[C@H]2O)[C@H]2[C@@H]1C=CC21C=C([C@H](C)OC(=O)/C=C/c2ccc(O)cc2)C(=O)O1 (stereo not given in full) | 76*
COc1ccc(C(=O)CSc2nnc(CC(C)O)n2C)cc1 (stereo not given) | -5
COc1c(C(=O)O)ccc2c1CCC(C)(C)O2 | 5
COc1cc(C[C@@H]2CO[C@@H](c3ccc(O)c(OC)c3)[C@@H]2CO)ccc1O | 68*
COc1cc([C@H]2OC[C@H]3[C@@H]2CO[C@H]3c2ccc(OC)c(OC)c2)ccc1O | -1
O=C(NO)c1ccc(C(=O)N/N=C/c2cccc(Oc3ccccc3)c2)cc1 | 1
CCSc1n[nH]c(-c2c(Cl)c(CC)nn2C)n1 | 5
Cc1nn(C)c(C)c1CN(C)C(=O)c1cc2nc(-c3ccc(Cl)cc3)cc(C(F)(F)F)n2n1 | 0
CCN1CCN(C(=O)CSc2nc(-c3ccc(OC)c(OC)c3)cc(C(F)(F)F)n2)CC1 | -4
CC(C)Cc1ccc(C(C)c2nc(-c3cccs3)no2)cc1 (stereo not given) | 4
O=C(/C=C/c1ccccc1)Nc1nnc(CSCc2ccccc2F)s1 | 3
C=C1C(=O)O[C@H]2C[C@H](C)[C@@H]3CC(=O)C(C)=C3C[C@H]12 | -10
CC(C)CC(=O)c1c(O)cc(O)cc1OC1OC(COC(=O)c2cc(O)c(O)c(O)c2)C(O)C(O)C1O (stereo not given) | 52*
O=C1C(Cl)=C(NCCN2CCOCC2)C(=O)c2ncccc21 | 90*
COC(=O)C1=CO[C@@H](O[C@@H]2O[C@H](CO)[C@@H](O)[C@H](O)[C@H]2O)[C@H]2[C@@H]1C=CC21C=C([C@H](C)O)C(=O)O1 (stereo not given in full) | 1
N#CCCN(CCC#N)C(=O)c1ccccc1Oc1ccccc1 | 1
CC12CCCCC1(O)N(O)C(C(=O)c1ccccc1)=N2 (stereo not given) | -1
O=P(CCNCc1cccnc1)(c1ccccc1)c1ccccc1 | -1
CC1CC[C@@]2(OC1)O[C@H]1CC3C4CC=C5C[C@@H](O[C@@H]6O[C@H](CO)[C@@H](O[C@@H]7O[C@@H](C)[C@H](O)[C@@H](O)[C@H]7O)[C@H](O)[C@H]6O[C@@H]6O[C@@H](C)[C@H](O)[C@@H](O)[C@H]6O)CC[C@]5(C)C4CC[C@]3(C)[C@@]1(O)[C@@H]2C (stereo not given in full) | -2
CC(=O)Nc1ccc2c(c1)nc1n2CCN(Cc2ccco2)C1 | 0
C[C@@H]1O[C@@H](O[C@@H]2[C@@H](O)[C@H](OC(=O)[C@]34CCC(C)(C)CC3C3=CCC5[C@@]6(C)CC[C@H](OC7OC(CO)C(OC8OCC(O)C(O)C8O)C(O)C7O)C(C)(C)C6CC[C@@]5(C)[C@]3(C)CC4O)O[C@H]2CO)[C@H](O)[C@H](O)[C@H]1O[C@H]1OC[C@](O)(CO)[C@H]1O (stereo not given in full) | -3
